# Sampled rows, rich in hits. Any-hit rate of the full collection: about 13%.
# USP8 block: human USP8 deubiquitinase inhibition | P40818 | purified USP8, Ub-rhodamine cleavage fluorescence, 30 min | inhibition, % at 20 µM | hit rate 4.2% among 47,000
# USP28 block: human USP28 deubiquitinase inhibition; inhibition, % at 25 µM; hit rate 3% among 47,000; purified USP28, Ub-rhodamine cleavage fluorescence, 30 min; AID 1645857; Q96RU2
# USP17 inh: inhibitors of human USP17 deubiquitinase; hit rate 6.5% among 47,000; inhibition, % at 50 µM; A8MUK1; purified USP17, Ub-rhodamine cleavage fluorescence, 3 h
# USP30 block: blocks human USP30 ubiquitin-rhodamine cleavage; Q70CQ3; purified USP30, Ub-rhodamine cleavage fluorescence; inhibition, % at 25 µM; hit rate 5.3% among 47,000; AID 1645860
# Target sequence (Q70CQ3 whole entry, looked up): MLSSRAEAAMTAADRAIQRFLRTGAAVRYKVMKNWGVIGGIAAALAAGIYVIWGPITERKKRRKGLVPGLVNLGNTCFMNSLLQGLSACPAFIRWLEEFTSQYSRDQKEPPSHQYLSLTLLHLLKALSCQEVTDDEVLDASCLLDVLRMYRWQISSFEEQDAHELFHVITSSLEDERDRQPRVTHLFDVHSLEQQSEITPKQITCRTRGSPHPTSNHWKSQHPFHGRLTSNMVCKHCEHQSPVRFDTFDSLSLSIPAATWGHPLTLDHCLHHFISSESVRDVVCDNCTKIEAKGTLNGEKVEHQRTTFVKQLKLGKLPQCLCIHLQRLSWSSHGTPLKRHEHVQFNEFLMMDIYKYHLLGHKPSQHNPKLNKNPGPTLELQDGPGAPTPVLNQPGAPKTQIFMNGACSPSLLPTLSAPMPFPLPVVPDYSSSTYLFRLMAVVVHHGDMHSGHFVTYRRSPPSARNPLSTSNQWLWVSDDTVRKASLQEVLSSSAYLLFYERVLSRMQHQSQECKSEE
# * = called active by the depositor; . = no result shown. Rule as the data show it: active = inhibition above about 30%; inactive = the rest.
SMILES,USP8 block,USP28 block,USP17 inh,USP30 block
COc1cccc(CN2CCn3nc(-c4ccccc4OC)cc3C2)c1,7.5,10.9,14.4,-0.9
O=C(NCc1nnc2ccccn12)c1sc2ccccc2c1Cl,2.4,11.2,3.6,12.4
CCCn1c(NC(=O)Cc2coc3cc(OC)ccc23)nc2ccccc21,60.9*,-21.4,8.9,-88.4
C=C(NC(=O)C(=C)NC(=O)c1csc(C2=N[C@@H]3c4csc(n4)[C@H]4NC(=O)c5csc(n5)[C@H]([C@](C)(O)[C@@H](C)O)NC(=O)[C@H]5CSC(=N5)/C(=C/C)NC(=O)C([C@@H](C)O)NC(=O)c5csc(n5)C3(CC2)NC(=O)[C@H](C)NC(=O)C(=C)NC(=O)[C@H](C)NC(=O)C([C@@H](C)CC)N[C@@H]2C=Cc3c(C(C)O)cc(nc3[C@H]2O)C(=O)OC4C)n1)C(N)=O (stereo partly specified),-51.7,-13.1,54.3*,-132.6
Cc1nn(-c2ccc3nnc(C)n3n2)c2c1C(c1cc(F)ccc1F)CC(=O)N2 (stereo unspecified),15.0,17.8,21.4,16.3
O=C(COc1nsnc1N1CCOCC1)Nc1ccc(F)c(F)c1,-21.7,13.4,2.8,56.9*
CC(=O)c1cccc(NC(=O)c2nc3ccccc3nc2N2CCOCC2)c1,-7.1,-7.3,-8.2,-30.1
OCCn1c(-c2ccccc2)cn2c(-c3ccccc3)c(-c3ccccc3)nc12,58.4*,-6.4,19.0,2.0
O=C1CN(C(=O)COc2cccc3ccccc23)c2ccccc2N1,84.2*,23.4,41.1*,5.5
CC(=O)Nc1cc(NC(=O)CSc2nnc(-c3ccco3)c(-c3ccco3)n2)ccc1C,73.2*,3.3,46.0*,-103.0
CN(CC(=O)Nc1ccc2c(c1)OCO2)S(=O)(=O)c1cccs1,49.9*,7.1,13.7,3.5
Cc1ccc(Cn2cc(-c3noc(C(=O)Nc4cc(F)ccc4F)n3)nn2)cc1,89.9*,10.6,8.9,25.3
CC(NC(=O)c1noc2c1CCc1sccc1-2)c1ccccc1 (stereo unspecified),-16.6,16.0,-4.7,3.4
CCOc1ccc2c(c1)c(=O)c(C(=O)c1ccccc1)cn2CC(=O)Nc1ccc2c(c1)OCCO2,94.8*,15.2,-0.3,68.9*
O=C(CCSc1nnnn1-c1ccccc1)Nc1cc(C(F)(F)F)ccc1Cl,28.3,0.6,40.4*,7.6
COc1ccc(CNC(=O)Cc2ccc3ccccc3c2)cc1OC,9.0,4.3,-1.9,5.2
CC(C)=CCc1c(O)cc2c(c1C)OC(=O)c1c(C)c(Cl)c(O)c(CO)c1O2,10.2,48.5*,37.3*,38.7*
Cc1cc2n(n1)CC(C)(C(=O)NCc1ccccc1)N(c1ccc(F)cc1)C2=O (stereo unspecified),9.5,8.6,7.4,3.7
C=CCS(=O)C[C@H](N)C(=O)O (stereo partly specified),-47.8,-23.2,-28.3,-74.0
Cc1ccnc(NC(=O)c2cc(-c3cccnc3)n(-c3ccccc3)n2)c1,-14.2,-16.9,-10.3,0.1
COc1ccc2[nH]c(=O)c(CN(C)C(=O)c3ccc([N+](=O)[O-])cc3)cc2c1,25.6,3.2,46.2*,-3.0
Cc1ccc(-c2nsc(NC(=O)COc3ccccc3C)n2)cc1,6.2,-13.0,-19.1,-187.6
COc1ccc(/C=C/C(=O)Nc2ccc3c(c2)OCCO3)cc1,-1.9,.,-3.0,.
CN1CCN(C(=O)c2cc(-c3ccc(F)cc3)cn2C)CC1,-17.7,-16.1,-11.6,-34.8
Cc1ccc(CNC(=O)C2CCC3(CC2)CNC(=O)c2cc(Cl)ccc2O3)o1 (stereo unspecified),-16.0,-1.6,-5.3,8.6
SMILES,USP8 block,USP28 block,USP17 inh,USP30 block
c1ccc(Cn2cc(-c3noc(-c4cccnc4)n3)nn2)cc1,7.3,-2.8,6.8,17.2
O=C(O)c1ccccc1C(=O)Nc1ccc(SC(C(=O)Nc2ccccc2)c2ccccc2)cc1 (stereo unspecified),4.6,18.8,63.1*,13.4
Cc1nn(-c2ccc(F)cc2)cc1-c1noc(C(=O)NCc2ccccn2)n1,34.5*,20.6,.,85.3*
CC(C)C1Cc2c(sc3nc(SCC(=O)NCCc4ccccc4)nc(N)c23)CO1 (stereo unspecified),-25.7,-39.6,-32.4,-180.2
O=C(COc1ccccc1)Nc1ccc(-c2nc3cnccc3o2)c(O)c1,84.0*,-32.7,0.2,-16.4
CC(Oc1nncc2ccccc12)C(=O)Nc1ccc(S(=O)(=O)N2CCCC2)cc1 (stereo unspecified),-3.4,-1.9,-6.7,-5.9
Cc1ccc(NC(=O)c2c3c(nc4ccccc24)CCCCC3)c(C)c1,11.7,6.3,74.5*,34.9*
CC(C)c1ccc(NC(=O)Cn2c(CNC(=O)c3ccccc3)nc3ccccc32)cc1,-27.6,-5.3,-28.5,-19.0
COc1cc(CN2CCN(Cc3c[nH]c4ccccc34)CC2)cc(OC)c1OC,-87.9,-32.7,-31.7,-25.8
CC(=O)c1ccc(N2CCN(Cc3nc4cc(Cl)ccc4c(=O)[nH]3)CC2)cc1,9.7,0.2,8.7,-30.9
COc1ccc(CCn2c(-c3ccccc3)cn3c4c(=O)n(C)c(=O)n(C)c4nc23)cc1OC,-37.9,16.5,9.9,38.6*
O=C(COC(=O)CCc1nc2ccccc2[nH]c1=O)Nc1ccc([N+](=O)[O-])cc1,80.9*,-22.6,2.9,-199.6
O=C(O)c1ccc(-c2cnn(-c3ccccc3)c2)nc1,-4.5,-7.6,-25.5,-73.5
Cc1ccc(Sc2c(C(F)(F)F)[nH]n(-c3ccccc3)c2=O)cc1,-44.7,6.7,33.2*,27.6
O=C(c1ccc(Cn2c(=O)[nH]c3ccccc3c2=O)cc1)N1CCN(Cc2ccc3c(c2)OCO3)CC1,9.4,18.3,32.8*,25.5
CC(C)(C)c1ccc(C2Nc3ccccc3S(=O)(=O)N2Cc2ccccc2)cc1 (stereo unspecified),4.5,3.1,-1.2,11.0
CCN(c1ccccc1)S(=O)(=O)c1nnc(NC(=O)COc2ccc(Cl)cc2)s1,38.6*,-75.0,-19.4,-335.9
COCCn1c(=S)[nH]c2cc(C(=O)NCCSCc3ccccc3)ccc2c1=O,8.7,17.1,27.0,70.5*
COc1ccc(NC(=O)COC(=O)c2cccc(S(=O)(=O)N(C)c3cccc(Cl)c3)c2)c(OC)c1,1.5,5.4,1.5,33.0*
Fc1ccccc1N1CCN(Cc2nc(-c3ccccc3)no2)CC1,6.9,1.2,-0.9,-7.9
CN(CCNS(=O)(=O)c1ccc2c(c1)CCN2C(=O)C1CC1)Cc1ccccc1,7.6,23.9,7.6,27.8
O=C(c1ccc(Cn2c(=O)[nH]c3ccccc3c2=O)cc1)N1CCN(c2ccc(F)cc2)CC1,0.9,17.9,10.0,48.1*
O=C(c1ccncc1)N1CCC(c2c[nH]c3ccccc23)(c2c[nH]c3ccccc23)CC1,-12.9,6.2,47.0*,3.6
c1ccc2c(CNCC3CCNCC3)cccc2c1,-1.0,12.6,1.5,21.2
CC(NC(=O)c1ccccc1)c1nc2ccccc2n1CC(=O)Nc1ccc(F)cc1 (stereo unspecified),66.1*,7.8,39.3*,17.4
SMILES,USP8 block,USP28 block,USP17 inh,USP30 block
Cc1cccc(N2CCN(C(=O)c3nnn(-c4ccc(F)cc4)n3)CC2)c1,19.7,56.0*,13.7,25.0
O=C(Nc1ccccc1-c1cnn(-c2ccccc2)c1)c1ccccc1Cl,18.1,20.1,.,41.0*
Cc1ccc(Cn2c(=O)c3ccccc3n3c(CCC(=O)N4CCOCC4)nnc23)cc1,2.3,-1.4,-4.8,14.0
COc1cccc2cccc(O)c12,23.8,11.8,85.4*,-58.2
COc1ccc(NC(=O)c2cc(-c3cccnc3)n[nH]2)cc1Cl,64.6*,90.9*,44.2*,93.6*
Nc1c(C(=O)c2ccco2)sc2c1c(=O)[nH]c(=O)n2Cc1ccc2c(c1)OCO2,53.7*,-57.9,4.5,-441.2
COC(=O)c1cccc2oc(-c3cccc4oc(-c5ccccc5O)nc34)nc12,0.6,-1.6,-8.6,-10.4
COc1ccc(CC(=O)N2CCN(S(=O)(=O)c3c(C)nn(C)c3C)CC2)cc1,1.7,-6.7,3.3,0.2
